# Assay results reported in PMC5540273 (PLoS ONE, 2017).
# Tested on: SGK2
# Settings: concentration: 1 μM, replicates: in singlicate; n = 1
# 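Note: KINOMEscan kinase panel screen.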
row,Compound,%Inh [%]
1,Cc1cccc(Nc2nc(N[C@H]3CCNC3)ncc2C(N)=O)c1.Cl [GSK2197149],12
2,O=C(Nc1ccccc1F)NC1CCN(c2ccnc(Nc3ccc(F)cc3)n2)CC1 [GSK1379800],0
3,CN(C)S(=O)(=O)c1cc(-c2ccc3nccc(-c4cccc(S(N)(=O)=O)c4)c3c2)cnc1N [GSK1669921],6
4,COc1ccc(CNC(=O)NC2CCN(c3ccnc(Nc4ccc(F)cc4)n3)CC2)cc1 [GSK1379788],0
5,Cl.Cl.NCC(C(=O)Nc1cc(Br)c(-c2ccnc3[nH]ccc23)s1)c1ccccc1 (stereo not shown) [GSK1269851],0
6,COC(=O)Nc1nc2ccc(Oc3ccc(NC(=O)Nc4cc(C(F)(F)F)ccc4F)cc3)cc2n1C.Cl [GW692089],0
7,Nc1ncc(-c2cccnc2)c2scc(-c3ccc4c(c3)CCN4C(=O)Cc3ccccc3)c12 [GSK683281],0
8,Cc1ccc(C(=O)Nc2ccc(Nc3ccnc4cc(-c5nccs5)ccc34)cc2O)cc1.Cl [GW494702],0
9,Cn1cc(-c2[nH]c3cc(NC(=O)[C@H](N)C4CCCCC4)cc4c3c2C=NNC4=O)cn1,83
10,CCc1ccc(-c2ccc3c(c2)-c2c(cnn2C)S(=O)(=O)N3C)cc1,0
11,Nc1ncc(-c2ccc3nccc(-c4ccncc4)c3c2)cc1S(=O)(=O)N1CCOCC1 [GSK1627798],0
12,O=C(Nc1n[nH]c2nc(-c3ccc(O)cc3)ccc12)C1CC1 [SB-710363],36
13,O=C(O)C(F)(F)F.O=C(O)C(F)(F)F.O=c1[nH]ccc2nc(N[C@@H]3CCCNC3)nc(Nc3ccc(S(=O)(=O)N4CCOCC4)cc3)c12 [GSK2177277],96.1
14,COc1cccc(NC(=O)NC2CCN(c3ccnc(Nc4cc(OC)c(OC)c(OC)c4)n3)C2)c1 (stereo not shown) [GSK1379763],0
15,CCS(=O)(=O)c1ccc(OC)c(Nc2nccc(-c3c(-c4cccc(NC(=O)c5c(F)cccc5F)c4)nn4ncccc34)n2)c1 [GSK326180],5
16,COC(=O)Nc1nc2cc(Oc3ccc(NC(=O)Nc4cc(C(F)(F)F)ccc4F)cn3)ccc2[nH]1.Cl.Cl [GW681170],1
17,COc1cc(Nc2nccc(N3CCC(NC(=O)Nc4cccc(C(C)=O)c4)C3)n2)cc(OC)c1OC (stereo not shown) [GSK1379753],5
18,COc1cc(Nc2nccc(-c3c(-c4cccc(NC(=O)c5c(F)cccc5F)c4)nn4ccccc34)n2)cc(OC)c1OC [GSK323521],26
19,Cl.Cl.NCC(NC(=O)c1cc(-c2ccccc2)c(-c2ccnc3[nH]ccc23)s1)c1ccccc1 (stereo not shown) [GSK1321561],27

row,Compound,%Inh [%]
1,Cl.c1ccc(-c2ccc3c(Nc4ccc5[nH]ncc5c4)ccnc3c2)nc1 [GW440137],0
2,CCn1c(-c2nonc2N)nc2c(C#CC(C)(C)O)ncc(OCCCCN)c21.O=C(O)C(F)(F)F.O=C(O)C(F)(F)F [GSK507274],12
3,CN1CCN(CCCNc2nccc(-c3c(-c4ccc(F)cc4)nn4cc(C(F)(F)F)ccc34)n2)CC1 [GW621581],0
4,Cl.Cl.NCC(NCc1ccc(-c2ccnc3[nH]ccc23)s1)c1ccccc1 (stereo not shown) [GSK1321565],0
5,COc1cc(Nc2ncc3c(C)nc(-c4cc5ccccc5[nH]4)n3n2)cc(OC)c1OC [GW869516],0
6,Nc1ncnc2c1nc(-c1ccccc1)n2-c1ccccc1 [SKF-97293],0
7,O=C(Nc1cccc(-c2nn3ccccc3c2-c2ccnc(Nc3cccc(C(F)(F)F)c3)n2)c1)c1c(F)cccc1F [GSK292658],0
8,CCCCc1nn2ncccc2c1-c1ccnc(Nc2ccc(N3CCN(C)CC3)cc2)n1 [GW684941],0
9,Fc1ccc(-c2ncn(C3CCNCC3)c2-c2ccnc(Oc3ccc(-c4ccccc4)cc3)n2)cc1 [SB-245391],18
10,FC(F)(F)c1ccc(/C=C/c2cncnc2Nc2ccc3[nH]c(Cc4ccccc4)nc3c2)cc1 [GW709199],0
11,CC(=O)N1CCN(c2ccc(Nc3nccc(-c4sc(C(C)C)nc4-c4cccc(NS(=O)(=O)c5cccc(Cl)c5)c4)n3)cn2)CC1 [GSK1660437],0
12,CC(=O)Nc1nc2cnc(Nc3cc(NC(=O)c4cccc(C5(C#N)CC5)c4Cl)ccc3C)nc2s1,0
13,NCCCC(NC(=O)c1cc(Br)c(-c2ccnc3[nH]ccc23)s1)c1ccccc1.O=C(O)C(F)(F)F.O=C(O)C(F)(F)F (stereo not shown) [GSK1287544],65
14,CN(C)Cc1ccc(-c2ccc3c(Nc4ccc(Oc5ccccn5)cc4)ccnc3c2)o1 [GW567148],0
15,Cn1cc(-c2ccc3c(c2)CCN3C(=O)Cc2cccc(Cl)c2)c2c(N)ncnc21 [GSK2606590],0
16,O=c1[nH]cc(-c2ccc(N3CCOCC3)cc2)c2sc(-c3cn[nH]c3)cc12 [GSK2276055],0
17,CN1CCN(Cc2cccc(-c3ccc4c(Nc5ccc(Oc6ccccc6)cc5)ccnc4c3)c2)CC1 [GW578342],0
18,COc1cccc(-c2ccc3c(NC(=O)C4CC4)n[nH]c3n2)c1 [SB-710903],5
